Measurements as given in PubChem BioAssay (EPA / NIEHS).
Activity calls are given as the source filed them. How the source made its calls: active means hit-call score of the fitted dose curve at least 0.9, where 1 is the maximum; inactive means score below 0.9.

Columns and labels:
Conditions in all cases: mRNA level, 48 h; actives raise or lower the signal
[1] = read-out: ABC Transporter (ABCB11), ABCB11 (gene 8647); experiment: LTEA_HepaRG_ABCB11: Life Technologies and Expression Analysis (LTEA) Assay for ABC Transporter (ABCB11) using HepaRG (AID 2283463)
Procedure, shortened: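 Using HepaRG cultures held in 0.5% DMSO, chemicals were tested at half-log dilutions from 100 uM for 48 h. Induction or suppression of ABCB11 mRNA, normalized to ACTB, GAPDH and POLR2A, was fitted bidirectionally against vehicle.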

[2] = read-out: ABC Transporter (ABCC2), ABCC2 (gene 1244); experiment: LTEA_HepaRG_ABCC2: Life Technologies and Expression Analysis (LTEA) Assay for ABC Transporter (ABCC2) using HepaRG (AID 2283464)
Procedure, shortened: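 HepaRG cells were plated 48 h, switched to serum-free induction medium, then exposed in duplicate for 48 h to 8 concentrations (top 100 uM, half-log steps, 0.5% DMSO). ABCC2 mRNA was measured by qRT-PCR normalized to ACTB/GAPDH/POLR2A; bidirectional fitting versus DMSO.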

[3] = read-out: Broad substrate specificity ATP-binding cassette transporter ABCG2 (Homo sapiens) (UniProt Q9UNQ0); experiment: LTEA_HepaRG_ABCG2: Life Technologies and Expression Analysis (LTEA) Assay for ABC Transporter (ABCG2) using HepaRG (AID 2283465)
Procedure, shortened: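 Gene expression of ABCG2 in HepaRG liver cells is quantified by qRT-PCR following 48 h exposure across an eight-point series topping at 100 uM. Values come from bidirectional fitting relative to DMSO vehicle.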

[4] = read-out: ATP-citrate lyase (ACLY), ACLY (gene 47); experiment: LTEA_HepaRG_ACLY: Life Technologies and Expression Analysis (LTEA) Assay for ATP-citrate lyase (ACLY) using HepaRG (AID 2283466)
Procedure, shortened: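 ACLY expression changes in human HepaRG liver cells are quantified by qRT-PCR after 48 h exposure to test chemicals (maximum 100 uM, half-log steps). Values are fitted in both directions relative to 0.5% DMSO vehicle.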

[5] = read-out: Peroxisomal acyl-coenzyme A oxidase 1 (ACOX1) gene, ACOX1 (gene 51); experiment: LTEA_HepaRG_ACOX1: Life Technologies and Expression Analysis (LTEA) Assay for Peroxisomal acyl-coenzyme A oxidase 1 (ACOX1) gene using HepaRG (AID 2283467)
Procedure, shortened: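 Human HepaRG hepatic cultures, 48 h treatment with test chemicals up to 100 uM. ACOX1 expression read by qRT-PCR relative to 0.5% DMSO vehicle.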

[6] = read-out: Alkaline Phosphatase, Placental (ALPP) gene, ALPP (gene 250); experiment: LTEA_HepaRG_ALPP: Life Technologies and Expression Analysis (LTEA) Assay for Alkaline Phosphatase, Placental (ALPP) gene using HepaRG (AID 2283468)
Procedure, shortened: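 Differentiated human HepaRG cells were plated and cultured 48 h, then exposed in duplicate for 48 h in serum-free induction medium to eight half-log concentrations from 100 uM in 0.5% DMSO. ALPP mRNA was measured by TaqMan qRT-PCR, normalized to ACTB, GAPDH, POLR2A.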

[7] = read-out: Bcl-2 (BAD) gene, BAD (gene 572); experiment: LTEA_HepaRG_BAD: Life Technologies and Expression Analysis (LTEA) Assay for Bcl-2 (BAD) gene using HepaRG (AID 2283469)
Procedure, shortened: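 Activity values reflect up- or down-regulation of BAD mRNA in human HepaRG hepatic cells treated 48 h in serum-free medium, with eight-point half-log dosing capped at 100 uM and 0.5% DMSO vehicle.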

[8] = read-out: Bcl-2 (BAX) gene, BAX (gene 581); experiment: LTEA_HepaRG_BAX: Life Technologies and Expression Analysis (LTEA) Assay for Bcl-2 (BAX) gene using HepaRG (AID 2283470)
Procedure, shortened: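 qRT-PCR read-out of BAX mRNA, normalized to three housekeeping genes, after 48 h chemical exposure of human HepaRG cells in serum-free induction medium; eight-point half-log series, top 100 uM, 0.5% DMSO vehicle; bidirectional fit versus DMSO.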

[9] = read-out: adenosine kinase (ADK) gene, ADK (gene 132); experiment: LTEA_HepaRG_ADK: Life Technologies and Expression Analysis (LTEA) Assay for adenosine kinase (ADK) gene using HepaRG (AID 2283471)
Procedure, shortened: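 Differentiated HepaRG cells dosed 48 h in serum-free induction medium, 0.5% DMSO vehicle, eight half-log concentrations from 100 uM, in duplicate. ADK mRNA by TaqMan qRT-PCR normalised to ACTB, GAPDH, POLR2A; bidirectional fit versus DMSO.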

[10] = read-out: Alpha-fetoprotein (AFP) gene, AFP (gene 174); experiment: LTEA_HepaRG_AFP: Life Technologies and Expression Analysis (LTEA) Assay for Alpha-fetoprotein (AFP) gene using HepaRG (AID 2283472)
Procedure, shortened: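 qRT-PCR (Fluidigm TaqMan) readout of AFP transcript, normalized to three housekeeping genes, fitted bidirectionally against 0.5% DMSO baseline. HepaRG cells received chemicals for 48 h in serum-free induction medium, top concentration 100 uM, half-log steps.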

[11] = read-out: BCL2L11 (gene 10018); experiment: LTEA_HepaRG_BCL2L11: Life Technologies and Expression Analysis (LTEA) Assay for Bcl-2 (BCL2L11) gene using HepaRG (AID 2283473)
Procedure, shortened: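 Differentiated human HepaRG cells in serum-free induction medium were exposed in duplicate for 48 h to eight concentrations (top 100 uM, half-log steps, 0.5% DMSO). BCL2L11 mRNA was quantified by TaqMan qRT-PCR, normalized to ACTB/GAPDH/POLR2A, bidirectional fit versus DMSO.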

[12] = read-out: Apolipoprotein A-V (APOA5) gene, APOA5 (gene 116519); experiment: LTEA_HepaRG_APOA5: Life Technologies and Expression Analysis (LTEA) Assay for Apolipoprotein A-V (APOA5) gene using HepaRG (AID 2283474)
Procedure, shortened: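 Differentiated human HepaRG cells were exposed in duplicate for 48 h to eight half-log concentrations from 100 uM in 0.5% DMSO. APOA5 mRNA was quantified by TaqMan qRT-PCR, normalized to ACTB, GAPDH and POLR2A, and fitted bidirectionally against DMSO.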

[13] = read-out: Bcl-2 (BID) gene, BID (gene 637); experiment: LTEA_HepaRG_BID: Life Technologies and Expression Analysis (LTEA) Assay for Bcl-2 (BID) gene using HepaRG (AID 2283476)
Procedure, shortened: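 HepaRG, 48 h exposure, 8-pt half-log series, top 100 uM, 0.5% DMSO vehicle, duplicates. Readout: BID mRNA by TaqMan qRT-PCR; housekeeping-normalized; bidirectional curve fit vs DMSO baseline.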

[14] = read-out: Caspase-3 (Homo sapiens) (UniProt P42574); experiment: LTEA_HepaRG_CASP3: Life Technologies and Expression Analysis (LTEA) Assay for cysteine-aspartic acid protease (CASP3) using HepaRG (AID 2283477)
Procedure, shortened: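 Differentiated human HepaRG cells in serum-free induction medium were exposed 48 h to 8-point half-log concentrations from 100 uM (0.5% DMSO vehicle). CASP3 mRNA was measured by qRT-PCR, normalised to ACTB, GAPDH and POLR2A, with bidirectional fitting against DMSO.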

[15] = read-out: Cytochrome P450 (CYP24A1), CYP24A1 (gene 1591); experiment: LTEA_HepaRG_CYP24A1: Life Technologies and Expression Analysis (LTEA) Assay for Cytochrome P450 (CYP24A1) using HepaRG (AID 2283478)
Procedure, shortened: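 Differentiated HepaRG cells, pre-cultured 48 h, were exposed in duplicate for 48 h in serum-free induction medium to 8 half-log concentrations (top 100 uM, 0.5% DMSO). CYP24A1 mRNA was quantified by TaqMan qRT-PCR, normalized to ACTB/GAPDH/POLR2A, fitted bidirectionally versus DMSO.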

[16] = read-out: Cytochrome P450 (CYP1A2), CYP1A2 (gene 1544); experiment: LTEA_HepaRG_CYP1A2: Life Technologies and Expression Analysis (LTEA) Assay for Cytochrome P450 (CYP1A2) using HepaRG (AID 2283479)
Procedure, shortened: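 Differentiated human HepaRG cells in serum-free induction medium were exposed in duplicate for 48 h to 8-point half-log concentrations up to 100 uM in 0.5% DMSO. CYP1A2 mRNA measured by qRT-PCR, normalized to ACTB, GAPDH, POLR2A; bidirectional fit vs DMSO.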

[17] = read-out: cysteine-aspartic acid protease (CASP8), CASP8 (gene 841); experiment: LTEA_HepaRG_CASP8: Life Technologies and Expression Analysis (LTEA) Assay for cysteine-aspartic acid protease (CASP8) using HepaRG (AID 2283480)
Procedure, shortened: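 Concentration-response in duplicate up to 100 uM (half-log steps, 0.5% DMSO) on differentiated HepaRG cultures for 48 h. Expression change of CASP8 mRNA is determined by TaqMan qRT-PCR with housekeeping-gene normalization.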

[18] = read-out: Cytochrome P450 (CYP2B6), CYP2B6 (gene 1555); experiment: LTEA_HepaRG_CYP2B6: Life Technologies and Expression Analysis (LTEA) Assay for Cytochrome P450 (CYP2B6) using HepaRG (AID 2283481)
Procedure, shortened: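 Differentiated HepaRG cells, serum-free induction medium, exposed 48 h in duplicate to 8-point half-log concentrations from 100 uM in 0.5% DMSO. CYP2B6 mRNA by qRT-PCR, normalized to ACTB, GAPDH, POLR2A; bidirectional fit versus DMSO.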

[19] = read-out: Apoptosis regulator Bcl-2 (Homo sapiens) (UniProt P10415); experiment: LTEA_HepaRG_BCL2: Life Technologies and Expression Analysis (LTEA) Assay for Bcl-2 gene using HepaRG (AID 2283475)
Procedure, shortened: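 qRT-PCR read-out (Fluidigm TaqMan) of BCL2 transcript, normalised to three housekeeping genes, after 48 h chemical exposure of HepaRG cells; 8-point half-log series, top 100 uM, 0.5% DMSO vehicle. Gain or loss of signal fitted relative to DMSO baseline.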

Measured: AC50

Sequence of Broad substrate specificity ATP-binding cassette transporter ABCG2 (Homo sapiens) (Q9UNQ0 whole entry, looked up): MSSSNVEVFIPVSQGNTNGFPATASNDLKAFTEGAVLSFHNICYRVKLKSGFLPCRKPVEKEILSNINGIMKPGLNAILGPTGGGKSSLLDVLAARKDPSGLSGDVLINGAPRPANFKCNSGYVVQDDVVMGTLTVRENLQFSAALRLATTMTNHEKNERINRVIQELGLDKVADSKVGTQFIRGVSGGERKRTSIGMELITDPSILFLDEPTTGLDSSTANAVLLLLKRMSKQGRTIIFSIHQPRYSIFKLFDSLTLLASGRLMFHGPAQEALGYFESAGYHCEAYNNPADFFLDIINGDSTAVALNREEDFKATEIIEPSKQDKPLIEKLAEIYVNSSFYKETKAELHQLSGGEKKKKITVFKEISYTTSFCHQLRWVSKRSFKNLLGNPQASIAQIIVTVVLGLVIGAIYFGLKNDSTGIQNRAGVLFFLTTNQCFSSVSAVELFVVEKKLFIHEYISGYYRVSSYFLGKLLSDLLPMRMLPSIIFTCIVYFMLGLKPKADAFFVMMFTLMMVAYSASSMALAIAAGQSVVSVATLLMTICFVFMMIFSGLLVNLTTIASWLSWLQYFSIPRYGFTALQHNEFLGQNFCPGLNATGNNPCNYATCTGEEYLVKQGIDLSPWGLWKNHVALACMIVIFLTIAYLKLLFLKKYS
Sequence of Caspase-3 (Homo sapiens) (P42574 whole entry, looked up): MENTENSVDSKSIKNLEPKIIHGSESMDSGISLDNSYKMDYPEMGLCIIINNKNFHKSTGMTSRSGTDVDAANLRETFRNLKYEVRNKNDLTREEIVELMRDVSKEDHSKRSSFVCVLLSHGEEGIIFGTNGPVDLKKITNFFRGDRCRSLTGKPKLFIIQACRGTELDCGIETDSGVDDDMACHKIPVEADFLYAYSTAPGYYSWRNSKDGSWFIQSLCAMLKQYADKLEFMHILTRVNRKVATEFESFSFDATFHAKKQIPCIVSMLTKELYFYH
Sequence of Apoptosis regulator Bcl-2 (Homo sapiens) (P10415 whole entry, looked up): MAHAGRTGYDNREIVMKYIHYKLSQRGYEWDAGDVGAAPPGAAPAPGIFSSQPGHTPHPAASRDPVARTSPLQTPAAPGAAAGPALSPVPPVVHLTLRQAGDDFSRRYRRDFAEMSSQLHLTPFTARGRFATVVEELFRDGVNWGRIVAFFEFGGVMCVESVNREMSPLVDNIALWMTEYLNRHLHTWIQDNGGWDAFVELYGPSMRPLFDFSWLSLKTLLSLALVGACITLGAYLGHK

C#CCC1=C(C)C(OC(=O)C2C(C=C(C)C)C2(C)C)CC1=O (stereo not drawn)
active: [2] 19.6 µM | [3] 9.87 µM | [10] 81.1 µM | [18] 12.1 µM
not listed: [19]
inactive: all other assays above

CNC(=O)ON=C(C)SC
active: [1] 16.7 µM
not listed: [19]
inactive: all other assays above

CCc1cnc(C2=NC(C)(C(C)C)C(=O)N2)c(C(=O)O)c1 (stereo not drawn)
not listed: [19]
inactive: all other assays above

CC(C)=CC1C(C(=O)OCN2C(=O)C3=C(CCCC3)C2=O)C1(C)C (stereo not drawn)
active: [16] 31.5 µM | [18] 50 µM
inactive: all other assays above
